Screening data: PubChem, The Scripps Research Institute Molecular Screening Center
Fam108B counter: counter-screen for RBBP9 inhibitors: inhibitors of mouse Fam108B; recombinant Fam108B, FP-Rh probe fluorescence polarization; inhibition, % at 9.51 µM; actives 0.33% (n = 300,000); AID 1947;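 active = inhibition above the screen mean inhibition plus 3 SD, computed separately per campaign, cut at about 18% in these data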;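 note: inhibitors lower polarization as less probe binds the enzyme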
LYPLA2 counter: counter-screen for PME1 inhibitors: inhibitors of human LYPLA2 | O95372 | recombinant LYPLA2, FP-Rh probe fluorescence polarization | AID 2177 | actives 0.38% (n = 320,000) | inhibition, % at 5.9 µM;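 active = inhibition above the screen-wide mean plus 3 SD, limit set per campaign, cut at about 26% in these data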
Target sequence (O95372 whole entry, looked up): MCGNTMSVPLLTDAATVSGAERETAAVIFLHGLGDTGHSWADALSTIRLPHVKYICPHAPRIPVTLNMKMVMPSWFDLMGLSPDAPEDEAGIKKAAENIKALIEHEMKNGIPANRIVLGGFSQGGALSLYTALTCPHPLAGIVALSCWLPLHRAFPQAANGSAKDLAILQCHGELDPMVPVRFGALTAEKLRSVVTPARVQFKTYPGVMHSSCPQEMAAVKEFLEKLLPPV
GSTO1 counter: blocks human GSTO1 in RBBP9 counter-screen; actives 1.1% (n = 300,000); recombinant GSTO1, activity-based probe fluorescence polarization; inhibition, % at 5.96 µM; P78417;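 active = inhibition above the campaign mean inhibition plus 3 SD, cut at about 35% in these data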
Target sequence (P78417 whole entry, looked up): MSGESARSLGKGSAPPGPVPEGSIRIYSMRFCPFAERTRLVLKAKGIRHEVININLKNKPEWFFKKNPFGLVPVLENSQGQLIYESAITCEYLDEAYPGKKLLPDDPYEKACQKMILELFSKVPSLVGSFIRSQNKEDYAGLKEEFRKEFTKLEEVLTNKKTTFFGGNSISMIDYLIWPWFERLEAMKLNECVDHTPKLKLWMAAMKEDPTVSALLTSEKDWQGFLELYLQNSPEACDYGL
PME-1 inh: PME-1 (human) inhibition. recombinant PME-1, FP-Rh probe fluorescence polarization. AID 2130. Q9Y570. actives 0.53% (n = 320,000). inhibition, % at 5.9 µM;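 active = inhibition above the campaign mean of all compounds plus 3 SD, cut at about 26% in these data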;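 note: competitive labeling of PME-1 active site by serine hydrolase directed probe; inhibitors block probe labeling so polarization falls and inhibition rises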
PAD4 FP inh: blocks human protein arginine deiminase 4 | Q9UM07 | recombinant PAD4, RCA probe fluorescence polarization | inhibition, % at 6.36 µM | actives 0.41% (n = 330,000) | AID 485272;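 active = percent inhibition above a cutoff equal to the mean of all tested compounds plus 3 SD, cut at about 15% in these data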
LYPLA1 inh: blocks human lysophospholipase 1, a PME1 counter-screen; AID 2174; recombinant LYPLA1, FP-Rh probe fluorescence polarization; inhibition, % at 5.9 µM; actives 0.16% (n = 320,000); O75608;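 active = inhibition above the mean of all tested compounds plus 3 SD, set per campaign, cut at about 14% in these data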;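 note: inhibitors block serine hydrolase probe labeling of LYPLA1 so polarization falls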
GSTO1 confirm: GSTO1 (human) inhibition, confirmation. recombinant GSTO1, probe fluorescence polarization. shares compounds with GSTO1 counter. inhibition, % at 5.96 µM. AID 2176. actives 54% (n = 2,400);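 active = inhibition above the primary screen's cutoff, its mean inhibition plus 3 SD, cut at about 35% in these data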;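 note: loss of polarization as inhibitors block binding of rhodamine sulfonate ester activity probe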
GSTO1 recomb ABPP: blocks recombinant human glutathione S-transferase omega 1. AID 463110. actives 30% (n = 130). inhibition, % at 1 µM. recombinant GSTO1, gel ABPP SE-Rh probe fluorescence. shares compounds with GSTO1 counter;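 active = inhibition of the enzyme GSTO1 above about 75%, limit read from the data; inactive = inhibition below that limit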
Numbers stand for hits; . = inactive; / = no result given. A selection: hits, their analogues and other compounds. The true share with any hit is near 1.8%.

SMILES | Fam108B counter | LYPLA2 counter | GSTO1 counter | PME-1 inh | PAD4 FP inh | LYPLA1 inh | GSTO1 confirm | others
c1ccc(COCCC2CO2)cc1 (configuration not stated) | . | . | 61 | . | . | . | 72 | GSTO1 recomb ABPP=.
Cn1ccsc1=NC(=O)c1cc(S(=O)(=O)N2CCOCC2)ccc1F | . | . | . | . | . | . | /
O=C(C1CCN(S(=O)(=O)c2cccs2)CC1)N1CCN(c2ccccc2)CC1 | . | . | . | . | . | . | /
C=CCN(Cc1ccc(Cl)s1)C(=O)c1cc(S(=O)(=O)N2CCOCC2)ccc1F | / | . | / | . | . | . | /
O=C1CSc2ccc(S(=O)(=O)CCC(=O)NC3CCCCC3)cc2N1 | . | . | 53 | . | . | . | .
CC(C)NC(=O)c1onc(CSc2ccc(F)cc2)c1C(=O)NC(C)C | . | . | . | . | . | . | /
O=c1cnnc(Nc2ccc(F)cc2)[nH]1 | . | . | . | . | . | . | /
CC(=O)N1N=C(c2cccc([N+](=O)[O-])c2)OC1c1ccc(Cl)cc1Cl (configuration not stated) | . | . | . | . | . | . | /
CO[C@H]1/C=C/O[C@@]2(C)Oc3c(C)c(O)c4c(O)c(c(C=NN5CCN(C)CC5)c(O)c4c3C2=O)NC(=O)/C(C)=C\C=C\[C@H](C)[C@H](O)[C@@H](C)[C@@H](O)[C@@H](C)[C@H](OC(C)=O)[C@@H]1C | . | . | 62 | . | . | . | 55
COc1cc(Sc2ccc(C)cc2)c(OC)cc1N | . | . | 47 | . | . | . | .
Clc1c2c(nc3ccccc13)CCC2 | . | . | 71 | . | . | . | .
O=C(O)/C=C\C(=O)Nc1ccc(N2CCN(c3cccc(Cl)c3)CC2)cc1 | . | . | 45 | . | . | . | .
CC(NC(=O)C1CC1)C(c1cccs1)N1CCOCC1 (configuration not stated) | . | . | 85 | . | . | . | .
COc1ccc(COC(=O)c2cc(S(=O)(=O)N3CCCCC3)ccc2N2CCOCC2)cc1 | . | . | . | . | . | . | /
O=S(=O)(c1ccc2ccccc2c1)N1CCOCC1 | . | . | . | . | . | . | /
O=C(O)Cc1c[nH]c2cccc(O)c12 | . | . | 42 | . | . | . | .
O=C1/C(=N\S(=O)(=O)c2cccs2)C([n+]2ccc(CCCc3ccccc3)cc2)=C([O-])c2ccccc21 | . | . | 79 | . | . | . | 84
CCN(Cc1ccc2c(c1)OCO2)C(=O)CSc1ncnc2sccc12 | / | . | / | . | . | . | /
COc1ccc(C2=[N+](C)CCn3cccc32)c(OC)c1 | . | . | . | . | . | . | /
COc1ccccc1C(=O)Nc1nc2ccccc2s1 | . | . | . | . | . | . | /
CCNC(=O)COC(=O)c1cc(-c2ccco2)nc2ccccc12 | . | . | 41 | . | . | . | .
Cc1ccc(C=C2C(Cl)=C(Cl)C(Cl)=C2Cl)cc1 | . | . | 45 | . | . | . | .
O=C(O)c1cccc(NS(=O)(=O)c2ccc3nnn(O)c3c2)c1 | . | . | . | . | . | . | /
O=C(NCCSc1ccccn1)c1ccc(Cl)cc1Cl | . | . | . | . | . | . | /
Cc1nnc(NC(=O)c2cc(-c3ccco3)nc3ccccc23)s1 | . | . | 40 | . | . | . | .
SMILES | Fam108B counter | LYPLA2 counter | GSTO1 counter | PME-1 inh | PAD4 FP inh | LYPLA1 inh | GSTO1 confirm | others
Cc1ccc(NC(=O)CC(N)=S)cc1 | . | . | 56.1 | . | . | . | .
CCc1ccc(NS(=O)(=O)c2ccc3c(c2)oc(=O)n3C)cc1 | . | . | 53.0 | . | . | . | 43.9
O=C(Nc1nc2cc3c(cc2s1)OCCO3)c1ccc([N+](=O)[O-])o1 | . | . | . | . | . | . | /
COc1cc(/C=C2\S/C(=N/S(=O)(=O)c3ccccc3)NC2=O)c([N+](=O)[O-])cc1OC | . | . | 38 | . | . | . | .
CC(N=Cc1cccc(O)c1O)c1ccccc1 (configuration not stated) | . | . | 77 | . | . | . | 54
CCOC(=O)NC1(NCc2ccccc2)Oc2ccccc2O1 | . | . | 61 | . | . | . | .
C/C(=N\Nc1nc2ccccc2c(=O)n1O)c1ccco1 | . | . | 67.4 | . | . | . | .
O=C(Cc1nnc(NC(=O)c2ccccc2)s1)N/N=C\c1ccc(O)c(O)c1 | . | . | 39 | . | . | . | .
COc1ccccc1CNC(=O)COc1ccc(S(=O)(=O)N2CCCC2)cc1 | . | . | . | . | . | . | /
O=C(CNC(=O)c1ccccc1F)OCn1nnc2ccccc2c1=O | / | . | / | . | . | . | /
Cc1cc(C(=O)NC(C)C2CCCO2)c(C)o1 (configuration not stated) | . | . | 42 | . | . | . | .
CC(=O)Nc1ccc(S(=O)(=O)NC2=C(N3CCN(C)CC3)C(=O)c3ccccc3C2=O)cc1 | . | . | 43 | . | . | . | 38
CC1CCCC(NC(=O)COC(=O)c2cc(S(=O)(=O)N3CCOCC3)ccc2F)C1C (configuration not stated) | / | . | / | . | . | . | /
CCC1Oc2ccccc2N(CC(=O)NCc2cccs2)C1=O (configuration not stated) | . | . | 37 | . | . | . | /
CCCCCCCN(C(=O)CCl)c1ccccc1C | . | . | 101 | . | . | . | 96 | GSTO1 recomb ABPP=.
Nc1cccc(N2C(=O)c3cccc4c(N)ccc(c34)C2=O)c1 | . | . | . | . | . | . | /
O=C(CCl)N(Cc1ccccc1)c1ccccc1 | . | . | 93 | . | . | . | 96 | GSTO1 recomb ABPP=.
CC1Cc2cc(S(=O)(=O)N3CCCCC3C)ccc2N1C(=O)C1CCC1 (configuration not stated) | . | . | . | . | . | . | /
Oc1ccc(-c2cn3c(n2)SCC3)cc1O | . | . | 53 | . | . | . | .
COc1ccccc1N(C(=O)CCl)c1cn(C(C)=O)c2ccccc12 | . | . | 70.6 | . | . | . | 79.1 | GSTO1 recomb ABPP=.
Clc1cccc(C2Nc3cccc4cccc(c34)N2)c1 | . | . | . | . | . | . | /
O=C(CSc1ncn[nH]1)Nc1ncc(C(F)(F)F)cc1Cl | . | . | . | . | . | . | /
COCc1[nH][nH]c(=O)c1/C=N/N1CCOCC1 | . | . | 38 | . | . | . | .
C=CCn1c(SCC(=O)c2ccc(O)c(O)c2)nnc1-c1cccnc1 | . | . | 40.2 | . | . | . | .
Cc1c(O[C@@H]2O[C@H](CO)[C@@H](O)[C@H](O)[C@H]2O)c(CO)c(O[C@@H]2O[C@H](CO)[C@@H](O)[C@H](O)[C@H]2O)c2c1O[C@@H](c1ccccc1)C[C@@H]2O | / | / | / | / | . | / | /
Cc1ccc(N2C(=O)c3cccc4c(C(=O)O)ccc(c34)C2=O)cc1 | . | . | . | . | . | . | /
